# PubChem BioAssay (NCATS)
# Several values for one entry are separate records, joined by “and”; a condition that tells them apart may be missing. Equal entries are not always repeated. Results filed as inconclusive are left out. Activity calls are given as the source filed them. Unless noted, calls follow the shape of the dose curve; as a rule, active = well fitted curve in the direction sought with a large enough effect; inconclusive = small, poorly fitted or top-dose-only effect, or another doubt; inactive = no such curve, though single readings can be large; an effect the other way counts as inactive or inconclusive. Non-standard residues stand in square brackets, D forms with d. Residues, ends and D or L forms follow the SMILES beside them. *: point of attachment. Nva = CCC[C@H](N)C(=O)O; Cbz = O=C(OCc1ccccc1)*
# What was measured:
# [1] = molecular target: Cytochrome P450 2D6 (Homo sapiens) (UniProt P10635); test: Cytochrome P450 family 2 subfamily D member 6 (CYP2D6) small molecule antagonists: luciferase biochemical (cell-free) qHTS assay (AID 1645840; active = well fitted curve in the direction sought with a large enough effect in the repeat runs; an effect the other way counts as inactive or inconclusive; also: nearly all actives have a fitted effect of over 55% in size; also: potency is read from the fitted curve at half-maximal effect)
# Sequence of Cytochrome P450 2D6 (Homo sapiens) (P10635 whole entry, looked up): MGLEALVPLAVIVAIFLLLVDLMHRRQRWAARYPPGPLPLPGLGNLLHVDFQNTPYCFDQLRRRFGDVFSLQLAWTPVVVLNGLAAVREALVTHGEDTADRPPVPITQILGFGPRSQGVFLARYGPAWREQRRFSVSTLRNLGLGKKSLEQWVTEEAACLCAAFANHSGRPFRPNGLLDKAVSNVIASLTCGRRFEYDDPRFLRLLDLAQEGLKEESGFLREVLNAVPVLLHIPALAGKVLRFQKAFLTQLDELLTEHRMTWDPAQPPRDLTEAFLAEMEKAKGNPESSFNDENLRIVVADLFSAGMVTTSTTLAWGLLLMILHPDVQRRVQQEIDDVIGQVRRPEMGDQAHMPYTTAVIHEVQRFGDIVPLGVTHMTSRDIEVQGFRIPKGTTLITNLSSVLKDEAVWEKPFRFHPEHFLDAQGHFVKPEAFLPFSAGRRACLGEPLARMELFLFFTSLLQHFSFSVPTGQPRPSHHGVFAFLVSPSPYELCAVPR
# In short: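 P450-Glo CYP2D6 system: proluciferin substrate converted by enzyme to luciferin, read by luminescence proportional to activity. Enzyme-substrate mix with compound 10 min at room temperature, then NADPH regeneration 1 h before detection reagent.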
# [2] = molecular target: Cytochrome P450 2C9 (Homo sapiens) (UniProt P11712); test: Cytochrome P450 family 2 subfamily C member 9 (CYP2C9) small molecule antagonists: luciferase biochemical (cell-free) qHTS assay (AID 1645842; active = well fitted curve in the direction sought with a large enough effect in the repeat runs; an effect the other way counts as inactive or inconclusive; also: nearly all actives have a fitted effect of over 55% in size; also: potency is read from the fitted curve at half-maximal effect)
# Sequence of Cytochrome P450 2C9 (Homo sapiens) (P11712 whole entry, looked up): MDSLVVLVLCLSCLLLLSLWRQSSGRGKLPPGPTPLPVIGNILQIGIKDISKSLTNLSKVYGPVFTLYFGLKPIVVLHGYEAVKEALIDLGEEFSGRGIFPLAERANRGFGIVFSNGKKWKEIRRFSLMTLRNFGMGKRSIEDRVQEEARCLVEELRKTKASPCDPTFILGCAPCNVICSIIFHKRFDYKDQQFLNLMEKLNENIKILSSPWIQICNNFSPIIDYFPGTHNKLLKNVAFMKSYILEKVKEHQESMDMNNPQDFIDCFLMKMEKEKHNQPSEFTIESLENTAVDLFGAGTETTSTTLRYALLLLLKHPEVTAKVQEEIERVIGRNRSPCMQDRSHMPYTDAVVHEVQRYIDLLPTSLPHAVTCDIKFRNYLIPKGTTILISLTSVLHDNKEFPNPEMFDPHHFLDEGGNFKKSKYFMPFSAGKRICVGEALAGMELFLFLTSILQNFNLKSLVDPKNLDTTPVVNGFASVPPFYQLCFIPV
# In short: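 P450-Glo CYP2C9 system: proluciferin substrate with enzyme in mix containing 0.4% BSA, 10 min at room temperature, then NADPH regeneration solution added and incubated 1 h at 37C. Detection reagent stopped reaction; luminescence read after 20 min as RLU.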
# [3] = Primary qHTS for inhibitors of nuclear receptor binding SET domain protein 2 (NSD2) in an isogenic RCH-ACV NSD2 p.E1099K mutant (9B) (AID 1645876); also: nearly all actives have a fitted effect of over 70% in size; also: potency is read from the fitted curve at half-maximal effect
# [4] = A High-Content qHTS Against Drug Library for the Identification of Small Molecules that Inhibit DYT1 Early Onset Primary Dystonia-Associated Cell Pathology (AID 1645839; calls by dose curve; also: series mostly up to about 46 µM)
# In short: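 Induced EGFP-delE TorsinA cells are imaged after 48 h of compound treatment. Punctate fusion-protein distribution gives the %pathology value, while nuclei counts flag toxicity. Wild-type EGFP-hTOR1A cells define the normal pattern.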
# [5] = Primary qHTS for inhibitors of nuclear receptor binding SET domain protein 2 (NSD2) in an RCH-ACV wild type WT cells (2C) (AID 1645877); also: nearly all actives have a fitted effect of over 70% in size; also: potency is read from the fitted curve at half-maximal effect
# [6] = molecular target: Cytochrome P450 3A4 (Homo sapiens) (UniProt P08684); test: Cytochrome P450 family 3 subfamily A member 4 (CYP3A4) small molecule antagonists: luciferase qHTS assay (AID 1645841; active = well fitted curve in the direction sought with a large enough effect in the repeat runs; an effect the other way counts as inactive or inconclusive; also: potency is read from the fitted curve at half-maximal effect; nearly all actives have a fitted effect of over 45% in size)
# Sequence of Cytochrome P450 3A4 (Homo sapiens) (P08684 whole entry, looked up): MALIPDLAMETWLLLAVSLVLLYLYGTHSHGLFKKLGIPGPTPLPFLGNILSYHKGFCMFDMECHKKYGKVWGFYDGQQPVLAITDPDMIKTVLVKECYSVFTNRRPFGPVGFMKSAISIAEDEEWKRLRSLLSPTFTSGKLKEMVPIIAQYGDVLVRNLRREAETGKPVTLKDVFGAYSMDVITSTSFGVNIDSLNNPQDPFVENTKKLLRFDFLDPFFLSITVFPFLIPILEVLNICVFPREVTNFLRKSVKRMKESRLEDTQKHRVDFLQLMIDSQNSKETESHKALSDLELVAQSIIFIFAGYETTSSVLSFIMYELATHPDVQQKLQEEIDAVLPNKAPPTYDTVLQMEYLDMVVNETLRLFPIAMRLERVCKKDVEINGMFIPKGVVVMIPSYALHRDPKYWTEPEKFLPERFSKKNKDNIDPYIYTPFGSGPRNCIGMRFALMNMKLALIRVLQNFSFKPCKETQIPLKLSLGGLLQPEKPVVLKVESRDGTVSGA
# In short: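 P450-Glo CYP3A4 enzyme with proluciferin substrate was preincubated with DMSO-dissolved compounds for 10 min at room temperature. NADPH regeneration solution started a 1 h reaction. Detection reagent stopped it, and luminescence was read after 20 min.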
# [7] = molecular target: N-terminal Xaa-Pro-Lys N-methyltransferase 1 (Homo sapiens) (UniProt Q9BV86); test: Confirmatory qHTS for Inhibitors of N-terminal methyltransferase 1 (NTMT1): MTaseGlo Assay (AID 1645874); settings: NTMT1 enzyme, MTase-Glo SAH luminescence; also: potency is read from the fitted curve at half-maximal effect; nearly all actives have a fitted effect of over 65% in size
# Sequence of N-terminal Xaa-Pro-Lys N-methyltransferase 1 (Homo sapiens) (Q9BV86 whole entry, looked up): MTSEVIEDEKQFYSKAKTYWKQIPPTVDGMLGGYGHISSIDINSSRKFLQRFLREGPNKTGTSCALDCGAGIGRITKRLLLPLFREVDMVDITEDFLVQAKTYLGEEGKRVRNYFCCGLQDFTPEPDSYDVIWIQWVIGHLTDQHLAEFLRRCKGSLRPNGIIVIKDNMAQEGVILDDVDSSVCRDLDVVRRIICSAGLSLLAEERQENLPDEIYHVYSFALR
# In short: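 Enzyme mix (125 nM NTMT1, 100 uM SAM) + compound, 15 min RT; + 1 uM SPKRIA, 30 min RT, dark; MTase-Glo reagent 30 min, detection solution 30 min; luminescence. % inhibition vs no-enzyme/DMSO controls, 4-parameter Hill fit.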
structure (smiles),measurement,setting,value
NC1=N[C@H]2[C@H](CS[C@H]2CCCCC(=O)O)N1,Potency,[1],inactive
same,Potency,[2],inactive
same,Potency,[3],inactive
CCCCC(=O)O[C@]1(C(=O)CO)[C@@H](C)C[C@H]2[C@@H]3CCC4=CC(=O)C=C[C@]4(C)[C@@]3(F)[C@@H](O)C[C@@]21C,outcome,[4],inactive
same,Potency,[2],15.5 µM (active)
same,Potency,[3],inactive
same,Potency,[5],8.4 nM (active) and 33.2 nM (active)
COc1ccc(Nc2cc(-c3cnc(N)nc3)nc(N3CCOCC3)n2)cn1,Potency,[1],inactive
same,Potency,[2],8.49 µM (active)
same,Potency,[3],525 nM (active)
Cc1noc(-c2ccc(CSCCC(=O)O)cc2)c1NC(=O)OC(C)c1ccccc1Cl (stereo unspecified),Potency,[1],inactive
same,Potency,[2],12 µM (active)
same,Potency,[3],inactive
CCCc1nc(C(C)(C)O)c(C(=O)O)n1Cc1ccc(-c2ccccc2-c2nn[nH]n2)cc1,Potency,[1],inactive
same,Potency,[2],inactive
same,Potency,[3],inactive
CCn1c(=O)c2c(nc(C=Cc3ccc(OC)c(OC)c3)n2C)n(CC)c1=O,outcome,[4],inactive
same,Potency,[1],inactive
same,Potency,[3],inactive
same,Potency,[5],inactive
COC[C@H](NC(=O)c1cnc(C)s1)C(=O)N[C@@H](COC)C(=O)N[C@@H](Cc1ccccc1)C(=O)[C@@]1(C)CO1,Potency,[1],inactive
same,Potency,[6],10.7 µM (active)
same,Potency,[2],inactive
same,Potency,[3],132 nM (active)
same,Potency,[5],83.3 nM (active)
CC(C)Oc1ccc(C(=O)N[C@H](CNC(=O)CN(C)C)Cc2ccc(-c3cn4cccc([C@H](C)O)c4n3)cc2)cc1Cl,Potency,[1],5.35 µM (active)
same,Potency,[2],10.7 µM (active)
same,Potency,[3],59 nM (active)
CCOC(=O)N1CCN([N+]([O-])=NOc2ccc([N+](=O)[O-])cc2C#N)CC1,Potency,[1],inactive
O=C(Nc1ccc(Oc2ccnc3[nH]ccc23)c(F)c1)c1cccn(-c2ccc(F)cc2)c1=O,Potency,[1],inactive
same,Potency,[2],1.9 µM (active)
same,Potency,[3],16600 nM (active)
CN1CCCN(C(=O)c2cccc(-c3ccc(C=C4C(=O)Nc5ccc(Cl)cc54)o3)c2)CC1,Potency,[7],9.16 µM (active)
C[C@@H]1CC[C@@]2(OC1)OC1CC3C4CC=C5CC(O)CCC5(C)C4CCC3(C)C1[C@@H]2C (stereo partly specified),Potency,[3],inactive
same,Potency,[5],inactive
C[N+](C)([O-])CCNc1ccc(NCC[N+](C)(C)[O-])c2c1C(=O)c1c(O)ccc(O)c1C2=O,Potency,[3],52.5 nM (active)
same,Potency,[5],37.2 nM (active)
CN(C)c1ccc(C(=O)NCCCCCCC(=O)NO)cc1,Potency,[3],525 nM (active)
same,Potency,[5],934 nM (active)
CC(N[C@H]1CCCC[C@H]1NC(=O)c1ccc(Cl)cc1)c1cccc2ccccc12 (stereo partly specified),Potency,[3],6610 nM (active)
same,Potency,[5],6610 nM (active)
O=C(c1ccc(F)cc1)N1CCC[C@H](c2nc(-c3ccc(F)cc3)no2)C1,Potency,[3],inactive
same,Potency,[5],inactive
O=C(Nc1nnc(-c2ccco2)o1)c1cc(-c2ccccc2)nc2ccccc12,Potency,[3],18600 nM (active)
same,Potency,[5],13200 nM (active)
CC(C)NC[C@@H](C(=O)N1CCN(c2ncnc3c2[C@H](C)C[C@H]3O)CC1)c1ccc(Cl)cc1,Potency,[3],1660 nM (active)
same,Potency,[5],2630 nM (active)
COc1cc(C(=O)NC2CCN(C)CC2)ccc1Nc1ncc2c(n1)N(C1CCCC1)CCC(=O)N2C(C)C,Potency,[3],13200 nM (active)
same,Potency,[5],10500 nM (active)
Nc1nc(N)c2nc(-c3cccc(O)c3)c(-c3cccc(O)c3)nc2n1,Potency,[3],16.4 µM (active) and 18.6 µM (active)
same,Potency,[5],13 µM (active) and 16.6 µM (active)
CC(=O)O[C@H]1C[C@@H]2CC[C@H]3[C@H]4C[C@H]([N+]5(C)CCCCC5)[C@@H](OC(C)=O)[C@@]4(C)CC[C@@H]3[C@@]2(C)C[C@H]1[N+]1(C)CCCCC1,Potency,[3],inactive
same,Potency,[5],inactive
CC(C)C[C@@H](C=O)NC(=O)[C@H](CC(C)C)NC(=O)[C@H](CC(C)C)NC(=O)OCc1ccccc1 (Cbz-Leu-Leu-Leu-aldehyde),Potency,[3],1050 nM (active)
same,Potency,[5],934 nM (active)
COc1cccc2c1C(=O)c1c(O)c3c(c(O)c1C2=O)C[C@@](O)(C(=O)CO)C[C@@H]3O[C@H]1C[C@H](N)[C@@H](O)[C@H](C)O1,Potency,[3],66.1 nM (active)
same,Potency,[5],46.8 nM (active)
COc1cc([C@@H]2c3cc4c(cc3[C@H](O)[C@H]3COC(=O)[C@@H]23)OCO4)cc(OC)c1OC,Potency,[3],662 nM (active)
same,Potency,[5],417 nM (active)
C[C@H](CCC(=O)O)[C@H]1CCC2C3C[C@H](O)[C@@H]4C[C@H](O)CC[C@]4(C)C3CC[C@@]21C (stereo partly specified),Potency,[3],inactive
same,Potency,[5],inactive
COc1ccc([C@@H]2CNC(=O)C2)cc1OC1CCCC1,Potency,[3],inactive
same,Potency,[5],inactive
CCC[C@@H](C=O)NC(=O)[C@H](CC(C)C)NC(=O)[C@H](CC(C)C)NC(=O)OCc1ccccc1 (Cbz-Leu-Leu-[Nva]-aldehyde),Potency,[3],2090 nM (active)
same,Potency,[5],1050 nM (active)
COc1ccc2c(c1OC)C(=O)OC2[C@H]1c2c(cc3c(c2OC)OCO3)CCN1C (stereo partly specified),Potency,[3],20900 nM (active)
same,Potency,[5],23500 nM (active)
C=CC(=O)N1CCc2ccc(-n3c(=O)ccc4cnc5ccc(-c6cnn(C)c6)cc5c43)cc21,Potency,[3],363 nM (active)
same,Potency,[5],323 nM (active)
CCc1ccc(C(=O)Nc2cc(CN3CCN(C)CC3)cc(C(F)(F)F)c2)cc1C#Cc1cnc2ccnn2c1,Potency,[3],5.78 µM (active) and 5.25 µM (active)
same,Potency,[5],5.15 µM (active) and 4.17 µM (active)
COC(=O)[C@H](CCCN=C(N)N)NS(=O)(=O)c1ccc(C)cc1,Potency,[3],inactive
same,Potency,[5],inactive
CCNC(=O)c1cc2c(-c3cc(OCCN4CCCC4)c(Cl)cc3Cl)nc(N)nc2s1,Potency,[3],512 nM (active)
same,Potency,[5],512 nM (active)
c1coc(CNc2ncnc3nc[nH]c23)c1,Potency,[3],inactive
same,Potency,[5],inactive
CC(C)C[C@H](NC(=O)[C@@H](NC(=O)c1cccc(-c2ccccc2)n1)[C@@H](C)O)B(O)O,Potency,[3],29 nM (active) and 32.3 nM (active)
same,Potency,[5],18.3 nM (active) and 22.9 nM (active)
O=C(O)CCCCC(CCSCc1ccccc1)SCc1ccccc1 (stereo unspecified),Potency,[3],inactive
same,Potency,[5],inactive
